Structures can show the parent of a compound that is named as a salt.
Legend:
Test in all cases: thermal shift delta Tm vs DMSO control; higher = stronger stabilization (binding)
Conditions in all cases: 12.5 µM; protein concentration 2 µM
LOC_OS01G57100-cb003 = system: LOC_OS01G57100-cb003
Summary of the method: (§1)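 Heating from 25°C to 95°C at 0.05°C/s, fluorescence was recorded for 19.5 μl wells of 2 μM E. coli-expressed, purified rice kinase domain in 100 mM potassium phosphate pH 7.5, 150 mM NaCl, 10% glycerol and 5 × SYPRO Orange with compound in DMSO. Boltzmann fits gave melting temperatures for this differential scanning fluorimetry assay. The shift reported is the mean of three replicates against the DMSO-only protein.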

LOC_OS01G60330-cb001 = system: LOC_OS01G60330-cb001
Summary of the method: as §1

LOC_OS01G60700-cb002 = system: LOC_OS01G60700-cb002
Summary of the method: as §1

LOC_OS01G63280-cb003 = system: LOC_OS01G63280-cb003
Summary of the method: as §1

LOC_OS01G67340-cb003 = system: LOC_OS01G67340-cb003
Summary of the method: as §1

LOC_OS01G70970-cb002 = system: LOC_OS01G70970-cb002
Summary of the method: as §1

LOC_OS02G07810-cb001 = system: LOC_OS02G07810-cb001
Summary of the method: as §1

LOC_OS02G08530-cb003 = system: LOC_OS02G08530-cb003
Summary of the method: as §1

LOC_OS02G14120-cb001 = system: LOC_OS02G14120-cb001
Summary of the method: as §1

LOC_OS02G17970-cb001 = system: LOC_OS02G17970-cb001
Summary of the method: as §1

LOC_OS02G45750-cb003 = system: LOC_OS02G45750-cb003
Summary of the method: as §1

LOC_OS02G54510-cb004 = system: LOC_OS02G54510-cb004
Summary of the method: as §1

LOC_OS03G04050-cb001 = system: LOC_OS03G04050-cb001
Summary of the method: as §1

LOC_OS03G12390-cb001 = system: LOC_OS03G12390-cb001
Summary of the method: as §1

LOC_OS03G27990-cb004 = system: LOC_OS03G27990-cb004
Summary of the method: as §1

LOC_OS03G50450-cb001 = system: LOC_OS03G50450-cb001
Summary of the method: as §1

LOC_OS03G50810-cb003 = system: LOC_OS03G50810-cb003
Summary of the method: as §1

LOC_OS04G35114-cb001 = system: LOC_OS04G35114-cb001
Summary of the method: as §1

LOC_OS04G38480-cb003 = system: T1, LOC_OS04G38480-cb003
T1 sequence (whole entry): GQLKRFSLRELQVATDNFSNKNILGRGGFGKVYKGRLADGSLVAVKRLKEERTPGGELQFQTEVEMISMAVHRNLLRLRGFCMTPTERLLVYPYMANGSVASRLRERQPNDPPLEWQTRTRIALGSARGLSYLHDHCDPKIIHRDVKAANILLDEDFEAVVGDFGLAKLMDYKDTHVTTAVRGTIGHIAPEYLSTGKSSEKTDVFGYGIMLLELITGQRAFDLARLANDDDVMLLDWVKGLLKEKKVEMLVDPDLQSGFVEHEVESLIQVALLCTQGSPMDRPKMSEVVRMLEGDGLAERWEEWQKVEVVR
Summary of the method: as §1

LOC_OS04G41100-cb001 = system: T2, LOC_OS04G41100-cb001
T2 sequence (whole entry): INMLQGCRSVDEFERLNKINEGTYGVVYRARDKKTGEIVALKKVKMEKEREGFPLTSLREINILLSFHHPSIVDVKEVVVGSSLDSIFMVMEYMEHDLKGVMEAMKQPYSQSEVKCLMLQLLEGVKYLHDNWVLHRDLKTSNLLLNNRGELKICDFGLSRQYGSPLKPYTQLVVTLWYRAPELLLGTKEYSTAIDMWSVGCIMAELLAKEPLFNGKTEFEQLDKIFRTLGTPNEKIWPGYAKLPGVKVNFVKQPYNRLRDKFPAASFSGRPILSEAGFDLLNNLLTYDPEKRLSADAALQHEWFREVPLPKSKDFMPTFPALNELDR
Summary of the method: as §1
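Further: purified Escherichia coli-expressed rice kinase domain construct.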

Row | Structure (SMILES) | thermal shift delta Tm (LOC_OS01G57100-cb003) [°C] | thermal shift delta Tm (LOC_OS01G60330-cb001) [°C] | thermal shift delta Tm (LOC_OS01G60700-cb002) [°C] | thermal shift delta Tm (LOC_OS01G63280-cb003) [°C] | thermal shift delta Tm (LOC_OS01G67340-cb003) [°C] | thermal shift delta Tm (LOC_OS01G70970-cb002) [°C] | thermal shift delta Tm (LOC_OS02G07810-cb001) [°C] | thermal shift delta Tm (LOC_OS02G08530-cb003) [°C] | thermal shift delta Tm (LOC_OS02G14120-cb001) [°C] | thermal shift delta Tm (LOC_OS02G17970-cb001) [°C] | thermal shift delta Tm (LOC_OS02G45750-cb003) [°C] | thermal shift delta Tm (LOC_OS02G54510-cb004) [°C] | thermal shift delta Tm (LOC_OS03G04050-cb001) [°C] | thermal shift delta Tm (LOC_OS03G12390-cb001) [°C] | thermal shift delta Tm (LOC_OS03G27990-cb004) [°C] | thermal shift delta Tm (LOC_OS03G50450-cb001) [°C] | thermal shift delta Tm (LOC_OS03G50810-cb003) [°C] | thermal shift delta Tm (LOC_OS04G35114-cb001) [°C] | thermal shift delta Tm (LOC_OS04G38480-cb003) [°C] | thermal shift delta Tm (LOC_OS04G41100-cb001) [°C]
1 | COc1cc2c(c(OC)c1OC)-c1c(cc3c(c1OC)OCO3)CC(C)C(C)C2 (stereo not given) [Schisandrin B (Sch B)] | 0.61 | 0.33 | 0.75 | 0.34 | -0.14 | 0.46 | 0.64 | 0.6 | 0.07 | 0.95 | -0.1 | -0.01 | 0.81 | 0.12 | 0.05 | 0.76 | 0.12 | 0.63 | 0.75 | 0.48
2 | COc1cc(N2CCN(C)CC2)ccc1Nc1ncc2c(n1)N(C)c1ccccc1C(=O)N2 | 0.71 | 0.79 | 1.11 | 0.14 | 0.39 | 0.32 | 0.41 | 0.62 | 2.52 | 0.53 | 0.85 | 0.32 | 0.17 | 0.62 | 0.11 | -0.01 | 0.23 | 0.35 | 1.14 | 0.17
3 | O=C(Nc1cnn2ccc(N3CCC[C@@H]3c3cc(F)ccc3F)nc12)N1CC[C@H](O)C1 [Larotrectinib (LOXO-101) sulfate] | 1.19 | 0.93 | 0.28 | -0.24 | 0.23 | 0.22 | 0.18 | 0.6 | 3.12 | 0.72 | 1.75 | 0.37 | 0.11 | -0.11 | 0.01 | 0.17 | 0.5 | 1.91 | 1.2 | 0.27
4 | CCOC(=O)c1cnc2ccc(-c3cncc(NS(=O)(=O)c4ccccc4)c3)cn12 | 2.2 | 0.95 | 1.04 | 0.47 | 0.76 | 0.2 | 1.1 | 1.79 | -0.08 | 0.87 | 1.34 | 0.07 | 0.25 | 0.45 | 0.16 | 0.7 | 0.65 | 1.78 | 1.81 | 0.65
5 | O=C(NC[C@H](O)CO)c1ccncc1Nc1ccc(I)cc1F | 0.55 | 0.48 | 0.44 | 0.1 | -0.19 | 0.16 | 0.72 | 0.65 | -0.42 | 0.32 | 0.45 | 0.09 | 0.21 | -0.04 | 0.19 | 0.42 | 0.09 | 0.79 | 0 | 0.62
6 | Cn1c2ccccc2c2c3c(c4c5ccccc5n(CCC#N)c4c21)CNC3=O | 2.09 | 2.57 | -1.36 | 1.14 | 4.81 | 3.29 | 2.07 | 5.99 | 9.45 | 3.31 | 5.83 | 0.92 | 0.61 | 2.98 | 1.85 | 1.84 | 6.02 | 11.6 | 2.74 | 0.46
7 | O=c1cc(N2CCOCC2)oc2c(-c3ccc4c(c3)OCCO4)csc12 | 0.23 | 0.29 | -0.31 | 0.2 | 0.35 | 0.12 | -0.78 | 0.62 | 1.45 | -0.32 | 0.67 | -0.08 | 0.24 | 0.53 | 0.46 | 0.44 | 0.8 | 1.85 | 1.22 | 0.17
8 | Oc1cccc(-c2nc(N3CCOCC3)c3oc4ncccc4c3n2)c1 | 1.36 | 1.6 | 1.37 | 0.94 | 0.14 | 0.33 | 0.91 | 0.91 | 0.49 | 0.74 | -0.07 | -0.06 | 0.32 | 0.43 | 0.03 | 0.47 | 0.16 | 0.22 | 1.17 | 0.89
9 | C1=N/C2=N/c3ccc(OCCN4CCCC4)c(c3)COC/C=C/COCc3cccc(c3)C(=C1)N2 [Pacritinib (SB1518)] | 1.85 | 6.01 | 0.7 | 2.88 | 1.79 | 2.62 | 0.11 | 4.85 | 11.4 | 0.42 | 8.5 | 3.05 | 0.14 | 4.32 | 4.35 | 3.76 | 7.67 | 10.9 | 3.66 | 5.39
10 | O=C1Cc2c([nH]c3ccc(Br)cc23)-c2ccccc2N1 [Kenpaullone] | 0.8 | 2.91 | 0.89 | 3.38 | 1.58 | 5.88 | 1.24 | 1.62 | 2.5 | 2.97 | 6.87 | 1.11 | 0.51 | 5.47 | 2.21 | 0.9 | 2.26 | 4.7 | 2.14 | 2.07
11 | O=C(Nc1c[nH]nc1-c1nc2ccc(CN3CCOCC3)cc2[nH]1)NC1CC1 | 0.91 | 11.9 | 1.09 | 5.34 | 1.94 | 7.9 | 0.64 | 3.3 | 11.9 | 0.14 | 8.3 | 2.96 | 1.22 | 7.72 | 6.08 | 3.92 | 6.02 | 5.39 | 3.78 | 8.54
12 | COc1cc2ncnc(Nc3cccc(Cl)c3)c2cc1OC [AG-1478 (Tyrphostin AG-1478)] | 1.76 | 1.26 | 1.02 | 0.95 | 0.94 | 0.55 | 1.34 | 1.69 | 6.87 | 1.37 | 4.64 | 0.2 | 0.25 | 2.86 | 0.56 | 0.38 | 2.25 | 6.57 | 2.27 | 0.04

— the supplement of paper PMC9694430
